Test results taken from PubChem BioAssay (NCI).
About 79,000 compounds went through this panel and 15% of them were active in at least one assay; those are over-represented in the sample as a whole. No stated cut-off is given here; in the data, active means growth inhibition above about 70%; inactive means the rest.

Columns and labels:
[1] = NCI Yeast Anticancer Drug Screen. Data for the rad50 strain (AID 155);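 further: 0% = growth of vehicle-only cultures of the same strain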; conditions: S. cerevisiae rad50 strain growth inhibition; at 50.0 µM; stronger effect = higher value
In short: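 Growth of the mutant yeast was measured after compound exposure and referenced to vehicle-treated cultures.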

[2] = NCI Yeast Anticancer Drug Screen. Data for the mec2-1 strain (AID 157); conditions: S. cerevisiae mec2-1 strain, at 50.0 µM, stronger effect = higher value
In short: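 Growth inhibition is read against vehicle-treated controls after compound exposure of the mec2-1 yeast strain, which is defective in DNA damage repair or cell cycle control.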

[3] = NCI Yeast Anticancer Drug Screen. Data for the sgs1 mgt1 strain (AID 161);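 further: 0% = growth of cultures given vehicle only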; conditions: S. cerevisiae sgs1 mgt1 strain, at 50.0 µM, stronger effect = higher value
In short: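 Compounds are added to genetically altered yeast, and growth is compared with cultures given vehicle alone to give percent inhibition.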

[4] = NCI Yeast Anticancer Drug Screen. Data for the cln2 rad14 strain (AID 165);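 further: 0% = growth equal to vehicle treated cultures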; conditions: S. cerevisiae cln2 rad14 strain, at 50.0 µM, stronger effect = higher value
In short: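 Growth inhibition, relative to vehicle-treated controls, is the read-out. The test organism is a yeast strain with defined genetic alterations, cln2 rad14.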

[5] = NCI Yeast Anticancer Drug Screen. Data for the bub3 strain (AID 167); conditions: S. cerevisiae bub3 mutant strain, at 50.0 µM, stronger effect = higher value
In short: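 Whole-cell yeast assay. The mutant strain was incubated with compounds, and growth inhibition was determined by comparison with vehicle-treated cells.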

[6] = NCI Yeast Anticancer Drug Screen. Data for the mlh1 rad18 strain (AID 175); conditions: S. cerevisiae mlh1 rad18 strain growth inhibition; at 50.0 µM; stronger effect = higher value
In short: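 Cells of a genetically altered yeast strain, deficient in DNA damage repair, were treated with compound. Their growth was then compared with that of vehicle-treated cultures to give inhibition.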

Measured: growth inhibition

O=[N+]([O-])c1ccccc1S(=O)c1ccccc1[N+](=O)[O-]
inactive: [1] 16.1% | [2] 21.6% | [3] 34.3% | [4] 20.9% | [5] 39.2% | [6] 14.7%

OCC1OC(OC2C(O)C(CO)OC2(CO)OC2OC(CO)C(O)C(O)C2O)C(O)C(O)C1O (stereo not drawn)
inactive: [1] -18.1% | [2] -7.95% | [3] -31.8% | [4] -3.15% | [5] -14.2% | [6] -14.7%

OCC(O)C(O)C(O)C(O)/C=N/O (stereo not drawn)
inactive: [1] 1.4% | [2] 0.7% | [3] -6.4% | [4] -6.7% | [5] -1.1% | [6] 3.65%

O=C(O)C(c1ccccc1)C(O)c1ccccc1 (stereo not drawn)
inactive: [1] 5.35% | [2] -21.4% | [3] -22.7% | [4] -26.1% | [5] -30.4% | [6] -7.45%

CC(=O)NC(N)=S
inactive: [1] 2.3% | [2] 3.75% | [3] -23.1% | [4] -3.05% | [5] -3.25% | [6] -7%

CCOC(=O)C(CCC(C)C)C(=O)OCC
inactive: [1] -7.55% | [2] 7.85% | [3] -9.65% | [4] -53.4% | [5] 4.6% | [6] 2.6%

CCOC(=O)c1cc(/C=C/c2ccc(Cl)cc2Cl)on1
inactive: [1] -31.4% | [2] -52.7% | [3] -43% | [4] -41.1% | [5] -36.1% | [6] -45.5%

O=c1[nH]cc(Cl)cc1O
inactive: [1] -0.15% | [2] -3.3% | [3] -1.35% | [4] -40.9% | [5] 13.2% | [6] 4.9%

CC(C)(N)COS(=O)(=O)O
inactive: [1] -14.6% | [2] -14.1% | [3] -7.95% | [4] -6.9% | [5] 9.25% | [6] -14.1%

C#CC(C)(O)c1ccc(Cl)cc1 (stereo not drawn)
inactive: [1] 14.4% | [2] -2.15% | [3] 8.7% | [4] -7.35% | [5] -26.4% | [6] 2.65%

O=C(NCO)c1ccccc1
inactive: [1] 36.2% | [2] 1.95% | [3] -1.65% | [4] 7.75% | [5] 13.9% | [6] 27.9%

O=[N+]([O-])c1ccc(N=Nc2ccc(O)c3ccccc23)cc1
inactive: [1] 13.3% | [2] 1.45% | [3] 21.9% | [4] 16.6% | [5] -25.2% | [6] -9.35%

c1ccc(/C(=N\N=C(/c2ccccc2)c2cccs2)c2cccs2)cc1
inactive: [1] 18.3% | [2] -23.1% | [3] 25.7% | [4] -2.8% | [5] 23.6% | [6] 10.6%

COc1ccc(-c2cc(-c3cc(-c4ccc(OC)cc4)nc(N)n3)nc(N)n2)cc1
inactive: [1] -13% | [2] 4.45% | [3] -20.8% | [4] -2.65% | [5] -2.65% | [6] 9.8%

C/C(=C\c1cc(Cl)ccc1OCC(=O)O)[N+](=O)[O-]
inactive: [1] 38.1% | [2] 56.1% | [3] 44.5% | [4] 26.9% | [5] 40.8% | [6] 56.2%

CCCCC(O)c1ccccc1 (stereo not drawn)
inactive: [1] -16.6% | [2] -4.15% | [3] -24.7% | [4] -21.8% | [5] -12.9% | [6] 6.8%

Brc1cnc2ccccc2c1
inactive: [1] 12.8% | [2] 9.05% | [3] 26.7% | [4] -7.65% | [5] -2.55% | [6] 22.2%

CCC/C=C(/C(C)=O)C(=O)OCC
inactive: [1] 18.9% | [2] -4.6% | [3] -7% | [4] 0.2% | [5] -19.8% | [6] -6.75%

CC1CCC2C(C)(C)C3CC12CC1OC13C (stereo not drawn)
inactive: [1] -17.4% | [2] -30.4% | [3] 0.7% | [4] 4.95% | [5] 0.65% | [6] -14.5%

COc1cc2c(cc1OC)[C@H](C(=O)O)[C@@H](c1ccc(OC(C)C)c(OC)c1)N(C)C2=O
inactive: [1] 6.05% | [2] -10% | [3] 7.2% | [4] -15.2% | [5] 15.4% | [6] -9.05%

CCCNc1ccc(C2=NCCCN2)cc1
inactive: [1] 0.55% | [2] -19.1% | [3] -3.9% | [4] 7.25% | [5] 17.5% | [6] -1.5%

CCOC(=O)Nc1nn[nH]n1
inactive: [1] 7.75% | [2] 1.35% | [3] 32% | [4] 4.15% | [5] -4.95% | [6] 3.65%

N#Cc1ccc(OC(=O)Nc2ccc(Cl)c(Cl)c2)cc1
inactive: [1] -7.65% | [2] -4.4% | [3] 20.9% | [4] 8.35% | [5] 9.95% | [6] 5.8%

CC(=O)c1cc2c(cc1F)C(C)(C)CCC2(C)C
inactive: [1] -23.2% | [2] -30.4% | [3] -19.1% | [4] -32.5% | [5] -20.1% | [6] -18.6%

CC1(C)N=C(N)N=C(N)N1c1cccc(Br)c1
inactive: [1] -14.3% | [2] -14.4% | [3] -13.1% | [4] 7.15% | [5] -0.95% | [6] 2.3%

COCCCC/C(=N\OCCN)c1ccc(C(F)(F)F)cc1
inactive: [1] 26.5% | [2] 4.6% | [3] 12.6% | [4] -3.9% | [5] -0.35% | [6] 25.3%

Nc1ccccc1SC(CC(=O)c1ccccc1)c1c(Cl)cccc1Cl (stereo not drawn)
inactive: [1] -11.5% | [2] -9.65% | [3] 2.1% | [4] 1.75% | [5] 2.85% | [6] 16.7%

Cn1cnc2nc(Cl)nc(Cl)c21
inactive: [1] 13.1% | [2] 23% | [3] 10.7% | [4] -0.05% | [5] 27.1% | [6] 11.2%

CCC(O)CC(CC)CO (stereo not drawn)
inactive: [1] -4.1% | [2] -2.7% | [3] 4.4% | [4] -32.7% | [5] -12.2% | [6] -10.1%

O=[N+]([O-])c1ccc(-c2ncc(-c3ccc(Br)cc3)o2)cc1
inactive: [1] -0.1% | [2] -3.3% | [3] 21.9% | [4] 11.6% | [5] 17.2% | [6] 3.45%

CC1OC(Oc2c(-c3ccc(O)c(O)c3)oc3cc(O)cc(O)c3c2=O)C(O)C(O)C1O (stereo not drawn)
inactive: [1] 21.4% | [2] -8.25% | [3] 14.2% | [4] 8.6% | [5] 20.9% | [6] 38.4%

CCOC(=O)C/C(C)=N\O
inactive: [1] 4.05% | [2] -11.3% | [3] 7.9% | [4] 8.45% | [5] 9.15% | [6] 2.4%

O=C1N(C[P+](c2ccccc2)(c2ccccc2)c2ccccc2)CCCN1C[P+](c1ccccc1)(c1ccccc1)c1ccccc1
inactive: [1] 17.4% | [2] 7.4% | [3] 3.55% | [4] 14.9% | [5] 15.1% | [6] 12.3%

S=c1[nH]ccn1-c1ccccc1Cl
inactive: [1] -17.8% | [2] -17.2% | [3] -17.6% | [4] -29.1% | [5] -10.4% | [6] -2.1%

COc1cccc(/C=N/NC(=S)NC2CC3CCC2C3)c1O (stereo not drawn)
inactive: [1] -21.6% | [2] -33.1% | [3] -3.4% | [4] -9.9% | [5] -13.9% | [6] -3.5%

CSc1[nH]c(=O)ncc1F
inactive: [1] 4.15% | [2] 4.1% | [3] 3.2% | [4] -4.15% | [5] -2.3% | [6] -7.45%

Cc1cc(=O)cc(C)n1-c1ccccc1
inactive: [1] 11.9% | [2] -5.75% | [3] -15.4% | [4] 0.25% | [5] 12.1% | [6] 19.2%

CC1CCCC(CC(N)=O)CC1 (stereo not drawn)
inactive: [1] 7.8% | [2] 1.05% | [3] 2.1% | [4] 1.3% | [5] 0.7% | [6] 4.2%

N#CSc1cc(S(N)(=O)=O)ccc1N
inactive: [1] 5.65% | [2] -10.2% | [3] 4.05% | [4] -5.35% | [5] -1% | [6] 32%

c1csc(-c2cc(-c3cc(-c4cccs4)[nH]n3)n[nH]2)c1
inactive: [1] 9.4% | [2] -11.2% | [3] 6.35% | [4] -2.7% | [5] -3.05% | [6] 2.6%

O=C(c1ccc(Cl)cc1)c1ccccc1Cl
inactive: [1] 37.9% | [2] -8.3% | [3] 41.3% | [4] -41.1% | [5] 25% | [6] 19%

CC(C)NC(=O)OCc1c(COC(=O)NC(C)C)c(-c2ccc(Cl)c(Cl)c2)n2c1SCC2
inactive: [1] 33.9% | [2] -7.95% | [3] 15.9% | [4] -1.35% | [5] 2.9% | [6] 52.9%

CC(=O)OC(C(=O)O)c1ccccc1 (stereo not drawn)
inactive: [1] 15.9% | [2] -12.1% | [3] 0.25% | [4] 13.8% | [5] -8% | [6] 23.5%
